This note sets out measurements from PubChem BioAssay (EPA / NIEHS).

Inconclusive results are not listed. Active and inactive are the calls of the source. The calls were made as follows: active = hit-call score of the fitted dose curve at least 0.9, where 1 is the maximum; inconclusive = response in the unintended direction; inactive = score below 0.9.

In one experiment the target is human Adenosine A2a Receptor (AdoRA2a), ADORA2A (gene 135) (UniProt P29274). Briefly: NVS_GPCR_hAdoRA2a: NovaScreen (NVS) G Protein-Coupled Receptor Assay for human Adenosine A2a Receptor (AdoRA2a) (AID 2283256). The procedure: NVS_GPCR_hAdoRA2a is a biochemical, single-readout assay that uses extracted gene-proteins from HEK293 in a cell-free assay. Measurements were taken 1.5 hours after chemical dosing in a 96-well plate.NVS_GPCR_hAdoRA2a is one of one assay component(s) measured or calculated from the NVS_GPCR_hAdoRA2a assay. It is designed to make measurements of radioligand binding, a form of binding reporter, as detected with scintillation counting signals by Filter-based radiodetection technology.Data from the assay component NVS_GPCR_hAdoRA2a was analyzed into 1 assay endpoint. This assay endpoint, NVS_GPCR_hAdoRA2a, was analyzed in the positive analysis fitting direction relative to DMSO as the negative control and baseline of activity. Using a type of binding reporter, loss-of-signal activity can be used to understand changes in the binding as they relate to the gene ADORA2A. Furthermore, this assay endpoint can be referred to as a primary readout, because the performed assay has only produced 1 assay endpoint. To generalize the intended target to other relatable targets, this assay endpoint is annotated to the gpcr intended target family, where the subfamily is rhodopsin-like receptor.
Chain of human Adenosine A2a Receptor (AdoRA2a), ADORA2A (gene 135) (P29274 whole entry, looked up): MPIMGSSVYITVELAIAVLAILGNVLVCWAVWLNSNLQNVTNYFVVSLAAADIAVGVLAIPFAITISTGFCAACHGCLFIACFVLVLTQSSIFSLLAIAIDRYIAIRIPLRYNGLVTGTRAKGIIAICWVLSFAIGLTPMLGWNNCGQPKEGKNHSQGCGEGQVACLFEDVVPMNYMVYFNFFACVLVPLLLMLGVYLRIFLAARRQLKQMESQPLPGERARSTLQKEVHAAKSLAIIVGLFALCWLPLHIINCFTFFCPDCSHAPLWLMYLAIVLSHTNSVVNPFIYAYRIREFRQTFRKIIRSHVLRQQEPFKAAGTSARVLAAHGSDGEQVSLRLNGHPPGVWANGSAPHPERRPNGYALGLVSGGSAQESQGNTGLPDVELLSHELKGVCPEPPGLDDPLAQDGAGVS
Binding assays used specific radioligands (tritiated, iodinated) with non-radioactive competitive displacement ligands in agonist or antagonist protocols (as indicated) and various reference compounds and inhibitors to titrate specific binding to receptors and transporters. Most enzyme assays (CYPs, kinases, phosphatases, proteases, HDACs) used recombinant protein and specific substrates (fluorescence mostly, some colorimetric and radioactive) and inhibitors, followed by a biochemical separation of substrate and product. All assays for the biochemical HTS were initially run in duplicate at a single concentration (10 uM for CYP450 assays and 25 uM for all others). […] Each assay was run with positive and negative controls, and concurrent controls on every plate. The follow-up (secondary) screen tested active chemical-pairs in concentration series, as well as a few additional assays not tested in the primary screen, some selected negative inactives, and several cases re-run in the concentration series for confirmatory purposes.
As usually defined, the AC50 is the midpoint of the concentration-response curve, whichever way the signal moves. As to `CCNc1nc(NC(C)C)nc(SC)n1`, the AC50 is 10 µM (active).

With `Oc1c(Cl)c(Cl)c(Cl)c(Cl)c1Cl`, the AC50 is 13.1 µM (active). Turning to `O=C(O)C(F)(F)C(F)(F)C(F)(F)C(F)(F)C(F)(F)C(F)(F)C(F)(F)C(F)(F)C(F)(F)F`, the AC50 is 7.6 µM (active). For `O=C(O)C(F)(F)C(F)(F)C(F)(F)C(F)(F)C(F)(F)C(F)(F)C(F)(F)C(F)(F)F`, the AC50 is 10.6 µM (active).

Take `Oc1ccc(C(c2ccc(O)cc2)(C(F)(F)F)C(F)(F)F)cc1`: the AC50 is 25 µM (active).

The target in another experiment is human Adrenergic, Beta 1 Receptor (Adrb1), ADRB1 (gene 153) (UniProt P08588). Description: NVS_GPCR_hAdrb1: NovaScreen (NVS) G Protein-Coupled Receptor Assay for human Adrenergic, Beta 1 Receptor (Adrb1) (AID 2283258). The method in brief: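 Membranes/protein extracted from human neuroepithelioma cells, radioligand competition binding read by filtration and scintillation 2 h post-dose. Single 25 uM duplicate screen, then concentration-response follow-up; DMSO as negative control.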
Chain of human Adrenergic, Beta 1 Receptor (Adrb1), ADRB1 (gene 153) (P08588 whole entry, looked up): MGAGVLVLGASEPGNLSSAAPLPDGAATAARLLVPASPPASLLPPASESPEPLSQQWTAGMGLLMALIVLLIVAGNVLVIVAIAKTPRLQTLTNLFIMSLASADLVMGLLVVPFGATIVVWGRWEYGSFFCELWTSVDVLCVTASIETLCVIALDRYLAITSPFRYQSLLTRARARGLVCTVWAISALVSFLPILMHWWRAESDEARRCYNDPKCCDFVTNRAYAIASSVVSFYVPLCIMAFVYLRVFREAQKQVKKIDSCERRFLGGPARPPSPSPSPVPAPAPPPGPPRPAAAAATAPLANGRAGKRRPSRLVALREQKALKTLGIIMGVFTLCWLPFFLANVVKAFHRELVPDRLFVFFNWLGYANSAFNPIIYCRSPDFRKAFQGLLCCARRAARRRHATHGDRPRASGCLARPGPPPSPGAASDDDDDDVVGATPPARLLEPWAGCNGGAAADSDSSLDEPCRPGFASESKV
For `O=C(O)C(F)(F)C(F)(F)C(F)(F)C(F)(F)C(F)(F)C(F)(F)C(F)(F)C(F)(F)C(F)(F)F`, the AC50 is 21.3 µM (active). With `CCCCCCCCCC[N+](C)(C)CCCCCCCCCC`, the AC50 is 5.34 µM (active). Take `CCCN(CCC)N=O`: the outcome was inactive. Regarding `Oc1ccc(C(c2ccc(O)cc2)(C(F)(F)F)C(F)(F)F)cc1`, the AC50 is 19.3 µM (active). As for `CCCCCCCCOC(=O)c1ccccc1C(=O)OCCCCCCCC`, the molecule was classed as inactive.
